PubChem BioAssay (Tox21)
Inconclusive results are not listed. The source made the active and inactive calls. Unless noted, calls follow the shape of the full dose curve.

How the values were obtained:
[1] = Nuclear factor erythroid 2-related factor 2/antioxidant responsive element (Nrf2/ARE) small molecule agonists: qHTS cell viability counter screen in human keratinocytes (AID 1919968; active = well fitted curve in the direction sought with a large enough effect in the repeat runs; an effect the other way counts as inactive or inconclusive; also: nearly all actives have a fitted effect of over 55% in size; also: potency is read from the fitted curve at half-maximal effect)
In short: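 KeratinoSens HaCaT cells, 1,500/well, preincubated 5 h, then exposed to compounds in DMSO for 23 h at 37 C/5% CO2. Viability read as CellTiter-Fluor fluorescence after 1 h, in the same wells as the ARE-luciferase read.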

[2] = Nuclear factor erythroid 2-related factor 2/antioxidant responsive element (Nrf2/ARE) small molecule agonists: luciferase reporter gene qHTS assay in human keratinocytes (AID 1919969); also: nearly all actives have a fitted effect of over 35% in size
[3] = biological target: Gonadotropin-releasing hormone receptor (Homo sapiens) (UniProt P30968); assay: Human gonadotropin-releasing hormone receptor (GnRHR) small molecule agonists, calcium flux assay in GnRHR-HEK293 cells (AID 1920063); also: nearly all actives have a fitted effect of over 35% in size
Gonadotropin-releasing hormone receptor (Homo sapiens), sequence (P30968 whole entry, looked up): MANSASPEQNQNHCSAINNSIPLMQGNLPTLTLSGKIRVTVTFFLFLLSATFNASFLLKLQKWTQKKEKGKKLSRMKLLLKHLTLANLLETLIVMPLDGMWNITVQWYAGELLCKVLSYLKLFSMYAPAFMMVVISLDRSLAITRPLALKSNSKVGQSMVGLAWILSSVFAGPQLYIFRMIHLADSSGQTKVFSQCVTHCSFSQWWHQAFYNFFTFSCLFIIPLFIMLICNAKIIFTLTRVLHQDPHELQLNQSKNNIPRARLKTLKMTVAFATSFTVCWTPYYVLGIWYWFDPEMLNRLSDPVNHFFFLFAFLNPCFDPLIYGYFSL
In short: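 HEK293 cells stably expressing human GnRHR were dye-loaded for 1 h at 37 C. Compound was added in agonist mode and fluorescence (Ex/Em 480/540) recorded kinetically for 3 min. Fifteen concentrations, triplicates.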

[4] = biological target: KiSS-1 receptor (Homo sapiens) (UniProt Q969F8); assay: Human kisspeptin (KISS1R) small molecule agonists, calcium flux assay in KISS1R-HEK293 cells (AID 1920064; active = well fitted curve in the direction sought with a large enough effect in the repeat runs; an effect the other way counts as inactive or inconclusive)
KiSS-1 receptor (Homo sapiens), sequence (Q969F8 whole entry, looked up): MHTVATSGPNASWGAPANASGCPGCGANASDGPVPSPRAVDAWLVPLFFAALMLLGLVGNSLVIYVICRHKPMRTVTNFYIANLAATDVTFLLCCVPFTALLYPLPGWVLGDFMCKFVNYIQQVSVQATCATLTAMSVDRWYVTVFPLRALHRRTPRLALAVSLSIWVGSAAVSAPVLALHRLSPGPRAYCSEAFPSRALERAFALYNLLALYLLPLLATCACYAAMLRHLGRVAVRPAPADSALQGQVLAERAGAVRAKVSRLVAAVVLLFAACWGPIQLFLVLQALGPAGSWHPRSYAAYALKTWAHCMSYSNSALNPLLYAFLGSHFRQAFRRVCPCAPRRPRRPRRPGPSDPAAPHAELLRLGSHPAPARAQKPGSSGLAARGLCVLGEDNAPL
In short: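 HEK293 cells stably expressing human KISS1R were loaded with calcium dye for 1 h at 37 C, then given compound; fluorescence (Ex/Em 480/540) was read kinetically for 3 min. Fifteen concentrations, triplicate.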

[5] = G protein-coupled receptor (GPCR) small molecule agonists, calcium flux assay: HEK293 wild type cell line counter screen (AID 1920065)
In short: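 Wild-type HEK293 cells plated 18 h, loaded with calcium dye 1 h at 37 C, then compounds added in agonist mode (ATP as positive control). Kinetic fluorescence Ex/Em 480/540 recorded 3 min at 1 sec intervals; 15 concentrations, triplicate.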

[6] = p53 small molecule agonists, cell-based qHTS assay with human liver microsomes (AID 1963577);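 also: p53 response element beta-lactamase reporter cells with liver microsomes plus NADPH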
In short: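 HLM-supplemented p53RE-bla reporter assay: 16 h compound exposure at 37 C, microsomes and NADPH each 0.5 mg/mL final, read by fluorescence intensity.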

[7] = p53 small molecule agonists, cell-based qHTS assay with rat liver microsomes (AID 1963578)
In short: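 Quantitative HTS of the Tox21 10K library: p53RE-bla cells, rat liver microsomes plus NADPH at 0.5 mg/mL final each, 16 h at 37 C, beta-lactamase fluorescence detection.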

[8] = p53 small molecule agonists, cell-based qHTS assay with human liver microsomes: qHTS cell viability counter screen (AID 1963579); also: nearly all actives have a fitted effect of over 45% in size; also: potency is read from the fitted curve at half-maximal effect
In short: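 Viability of p53RE-bla cells is measured as CellTiter-Glo luminescence following a 16 h, 37 C incubation with compound, liver microsomes from human donors and NADPH.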

[9] = p53 small molecule agonists, cell-based qHTS assay with rat liver microsomes: qHTS cell viability counter screen (AID 1963580); also: nearly all actives have a fitted effect of over 45% in size
In short: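 HCT-116 p53RE-bla, 4,000 cells/well, 5 h pre-incubation; cpd + rat liver microsomes 0.5 mg/mL + NADPH 0.5 mg/mL (final); 16 h, 37 C; CellTiter-Glo, 30 min RT; luminescence.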

[10] = p53 small molecule agonists, cell-based qHTS assay: qHTS cell viability counter screen (AID 1963581); also: nearly all actives have a fitted effect of over 45% in size
In short: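 p53RE-bla HCT-116 cells, compounds added 5 h after plating and incubated 16 h at 37 C. Cytotoxicity measured in the same wells as intracellular ATP by CellTiter-Glo luminescence after 30 min at room temperature.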

[11] = cAMP Responsive Elements (CRE) small molecule agonists, cell-based qHTS assay (AID 1963590)
In short: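 CRE-bla HEK 293T cells, 2,000/well in DMEM with 10% dialyzed FBS and 25 mM HEPES, pre-incubated 18 h at 37 C, then exposed to compound 3 h at 37 C. Beta-lactamase reporter read with LiveBLAzer B/G FRET substrate after 2 h at room temperature.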

[12] = cAMP Responsive Elements (CRE) small molecule antagonists, cell-based qHTS assay (AID 1963591; active = well fitted inhibition curve with a large enough effect in the signal ratio in the repeat runs, not every such curve was filed as active; the % refers to the signal ratio; also: potency is read from the fitted curve at half-maximal effect)
In short: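 CRE-bla HEK293T cells plated 18 h, then given compound plus NKH477 at 0.25 uM final for 3 h at 37C. Beta-lactamase reporter read with LiveBLAzer B/G FRET substrate after 2 h at room temperature.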

[13] = biological target: Beta-2 adrenergic receptor (Homo sapiens) (UniProt P07550); assay: Adrenergic beta2 receptor (ADRB2) small molecule antagonists, cell-based qHTS assay (AID 1963592); also: nearly all actives have a fitted effect of over 50% in size; also: potency is read from the fitted curve at half-maximal effect; as to activity change, negative = inhibition: series mostly up to about 92 µM
Beta-2 adrenergic receptor (Homo sapiens), sequence (P07550 whole entry, looked up): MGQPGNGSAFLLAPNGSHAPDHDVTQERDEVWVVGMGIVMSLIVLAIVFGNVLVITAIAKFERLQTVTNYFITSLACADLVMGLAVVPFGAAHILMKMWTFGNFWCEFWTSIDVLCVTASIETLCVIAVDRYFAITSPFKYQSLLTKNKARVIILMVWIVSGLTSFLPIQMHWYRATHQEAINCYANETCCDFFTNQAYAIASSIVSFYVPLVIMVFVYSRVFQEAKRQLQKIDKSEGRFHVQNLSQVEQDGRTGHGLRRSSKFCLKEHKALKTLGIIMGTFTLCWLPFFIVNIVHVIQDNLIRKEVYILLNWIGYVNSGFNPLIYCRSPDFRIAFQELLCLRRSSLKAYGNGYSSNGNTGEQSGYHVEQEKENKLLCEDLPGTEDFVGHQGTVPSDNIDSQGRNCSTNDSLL
In short: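 Cells (CHO, stable ADRB2 overexpression) incubated 18-20hr at 37C; compounds added from DMSO; agonist mix (1nM isoproterenol, 100uM IBMX, 25uM Ro-20-1724) added; 0.5hr RT; d2-cAMP and anti-cAMP-cryptate added; 1hr RT; 665/615 nm read.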

[14] = biological target: D(2) dopamine receptor (Homo sapiens) (UniProt P14416); assay: Dopamine D2 receptor (DRD2) small molecule agonists, cell-based qHTS assay (AID 1963594); also: nearly all actives have a fitted effect of over 35% in size
D(2) dopamine receptor (Homo sapiens), sequence (P14416 whole entry, looked up): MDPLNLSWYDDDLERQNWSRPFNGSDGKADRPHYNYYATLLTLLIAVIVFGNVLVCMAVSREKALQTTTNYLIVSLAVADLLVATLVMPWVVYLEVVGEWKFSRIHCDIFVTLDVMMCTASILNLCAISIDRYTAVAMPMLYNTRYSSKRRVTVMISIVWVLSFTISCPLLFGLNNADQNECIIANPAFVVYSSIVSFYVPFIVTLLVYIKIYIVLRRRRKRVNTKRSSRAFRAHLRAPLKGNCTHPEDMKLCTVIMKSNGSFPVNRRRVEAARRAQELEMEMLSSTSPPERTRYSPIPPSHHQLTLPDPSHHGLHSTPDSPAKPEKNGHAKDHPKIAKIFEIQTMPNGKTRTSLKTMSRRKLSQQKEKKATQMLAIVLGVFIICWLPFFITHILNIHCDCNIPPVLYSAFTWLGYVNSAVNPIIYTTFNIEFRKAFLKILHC
In short: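 cAMP accumulation in DRD2-HEK293 cells measured by HTRF after 1 h detection; compounds added 10 min before NKH477 (200nM […]) forskolin-analogue stimulation, 30 min at room temperature, with Ro20-1724 present at 0.1 mM final.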

[15] = biological target: D(2) dopamine receptor (Homo sapiens) (UniProt P14416); assay: Dopamine D2 receptor (DRD2) small molecule antagonists, cell-based qHTS assay (AID 1963595; active = well fitted inhibition curve with a large enough effect in the signal ratio in the repeat runs, with a control signal flat; the % refers to the signal ratio)
In short: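 Readout: HTRF cAMP, cAMP-d2 competing with cellular cAMP for anti-cAMP cryptate, read after 1 h. Cells: DRD2-HEK293. Conditions: 0.1 mM Ro20-1724, 12 nM quinpirole, 200 nM NKH477, 30 min RT.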

[16] = biological target: Beta-2 adrenergic receptor (Homo sapiens) (UniProt P07550); assay: Adrenergic beta2 receptor (ADRB2) small molecule agonists, cell-based qHTS assay (AID 1963593);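 also: CHO cells stably overexpressing human ADRB2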
In short: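 CHO cells stably over-expressing ADRB2 were plated overnight at 37C, then dosed with compounds plus a stimulation mix containing 100uM IBMX and 25uM Ro-20-1724 for 0.5hr at room temperature. cAMP was measured by HTRF competition, 1hr.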

[17] = biological target: 5-hydroxytryptamine receptor 2A (Homo sapiens) (UniProt P28223); assay: 5-hydroxytryptamine receptor 2A (HTR2A) small molecule agonists, cell-based qHTS assay (AID 1963587); also: nearly all actives have a fitted effect of over 30% in size
5-hydroxytryptamine receptor 2A (Homo sapiens), sequence (P28223 whole entry, looked up): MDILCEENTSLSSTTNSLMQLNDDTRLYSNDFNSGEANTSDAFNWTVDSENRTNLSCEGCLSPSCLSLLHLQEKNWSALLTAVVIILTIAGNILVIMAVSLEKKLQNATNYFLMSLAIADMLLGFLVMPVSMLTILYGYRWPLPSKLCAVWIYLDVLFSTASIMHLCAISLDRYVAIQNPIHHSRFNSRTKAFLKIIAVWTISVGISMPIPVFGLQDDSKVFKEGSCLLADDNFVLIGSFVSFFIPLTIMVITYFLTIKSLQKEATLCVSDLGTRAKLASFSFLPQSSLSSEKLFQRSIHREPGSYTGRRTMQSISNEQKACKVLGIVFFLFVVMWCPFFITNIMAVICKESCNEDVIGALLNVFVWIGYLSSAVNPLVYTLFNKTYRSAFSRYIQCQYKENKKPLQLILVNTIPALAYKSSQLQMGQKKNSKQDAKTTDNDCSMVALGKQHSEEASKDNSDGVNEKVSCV
In short: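 Kinetic calcium-flux fluorescence (2 min, 1 sec intervals) after compound addition in agonist mode. HTR2A-CHO cells were cultured 18 h, then dye-loaded 1 h at 37 C.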

[18] = biological target: Muscarinic acetylcholine receptor M1 (Homo sapiens) (UniProt P11229); assay: Cholinergic receptor muscarinic 1 (CHRM1) small molecule antagonists, cell-based qHTS assay (AID 1963588); also: nearly all actives have a fitted effect of over 40% in size
Muscarinic acetylcholine receptor M1 (Homo sapiens), sequence (P11229 whole entry, looked up): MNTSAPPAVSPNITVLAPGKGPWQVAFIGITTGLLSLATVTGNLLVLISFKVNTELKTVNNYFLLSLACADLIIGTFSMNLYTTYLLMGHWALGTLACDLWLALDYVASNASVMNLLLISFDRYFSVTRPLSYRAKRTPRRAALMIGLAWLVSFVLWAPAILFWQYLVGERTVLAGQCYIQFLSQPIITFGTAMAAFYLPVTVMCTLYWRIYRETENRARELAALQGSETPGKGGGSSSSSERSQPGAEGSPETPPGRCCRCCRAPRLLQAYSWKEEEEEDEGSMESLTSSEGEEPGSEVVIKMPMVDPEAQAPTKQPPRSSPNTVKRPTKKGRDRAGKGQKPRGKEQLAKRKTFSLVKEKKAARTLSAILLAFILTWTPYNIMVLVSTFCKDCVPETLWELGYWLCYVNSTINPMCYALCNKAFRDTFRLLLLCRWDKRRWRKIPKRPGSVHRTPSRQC
In short: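 CHRM1-CHO calcium-flux assay, antagonist mode. Cells were seeded 18 h, dye-loaded 1 h at 37 C and given compound for 5 min at RT, then acetylcholine was added at 50nM. FDSS fluorescence was read 3 min; 15 concentrations, three runs.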

[19] = biological target: Muscarinic acetylcholine receptor M1 (Homo sapiens) (UniProt P11229); assay: Cholinergic receptor muscarinic 1 (CHRM1) small molecule agonists, cell-based qHTS assay (AID 1963589); also: nearly all actives have a fitted effect of over 35% in size
In short: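 CHO cells stably expressing human CHRM1 were loaded with calcium dye for 1 h at 37 C, then compound was added in agonist mode. Intracellular calcium fluorescence was followed kinetically at 1 s intervals. Fifteen concentrations were tested in three independent runs.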

[20] = biological target: 5-hydroxytryptamine receptor 2A (Homo sapiens) (UniProt P28223); assay: 5-hydroxytryptamine receptor 2A (HTR2A) small molecule antagonists, cell-based qHTS assay (AID 1963586); also: nearly all actives have a fitted effect of over 45% in size
In short: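 Antagonist-mode intracellular calcium assay: DOI (4 nM) added after 5 min compound pre-incubation at room temperature to dye-loaded HTR2A-CHO cells. Fluorescence followed for 3 min, sampled every second.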
% is scaled to controls: 0 for no effect and ±100 for the full control effect.

COc1cc2nc(N3CCN(C(=O)c4ccco4)CC3)nc(N)c2cc1OC
inactive: activity change, negative = cytotoxicity [1] -15.2% [at 19 µM] | activity, positive = activation [2] -0.0377% [at 19 µM] | activity change [3] -0.192% [at 11.8 µM, active compounds read high] | activation [4] 1.31% [at 15.8 µM] | activation [5] 0.594% [at 11.8 µM] | activation [6] -0.142% [at 13.5 µM] | activation [7] 0.86% [at 13.6 µM] | activity change, negative = cytotoxicity [9] 0.442% [at 13.5 µM] | activity change, negative = cytotoxicity [10] 24.1% [at 13.5 µM] | activation [11] -0.578% [at 19 µM] | activity change, negative = inhibition [12] 4.27% [at 18.9 µM] | activation [14] 10.2% [at 19 µM] | activity change, negative = inhibition [15] 1.94% [at 18.9 µM]
active: Potency [8] 0.972 µM | Potency [13] 14.6 µM

CN(Cc1cc(Br)cc(Br)c1N)C1CCCCC1
active: Potency [1] 16.8 µM
inactive: Potency [2] | Potency [3] | outcome [4] | outcome [5] | Potency [6] | Potency [7] | Potency [8] | Potency [9] | Potency [10] | Potency [13] | Potency [16] | Potency [14] | Potency [15]

O=C=Nc1cccc(C(F)(F)F)c1
inactive: Potency [1] | Potency [2] | Potency [3] | outcome [4] | outcome [5] | Potency [6] | Potency [7] | Potency [8] | Potency [9] | Potency [10] | Potency [17] | Potency [18] | Potency [19] | Potency [11] | Potency [12] | Potency [13] | Potency [15]

CCN(C(=O)c1cc(C)cc(OC[C@H](C)Nc2ccncc2)c1)C(C)C
inactive: Potency [1] | Potency [2] | Potency [3] | outcome [4] | outcome [5] | Potency [6] | Potency [7] | Potency [8] | Potency [9] | Potency [10] | Potency [17] | Potency [18] | Potency [19] | Potency [13] | Potency [16] | Potency [14] | Potency [15]
active: Potency [12] 21.4 µM

CCCCCCCCCCCl
inactive: Potency [1] | Potency [2] | Potency [3] | outcome [4] | outcome [5] | Potency [6] | Potency [7] | Potency [8] | Potency [9] | Potency [10] | Potency [17] | Potency [18] | Potency [19] | Potency [11] | Potency [13] | Potency [14] | Potency [15]

CCCCCCCCCCCCCc1ccccc1
inactive: Potency [1] | Potency [2] | Potency [3] | outcome [4] | outcome [5] | Potency [6] | Potency [7] | Potency [8] | Potency [9] | Potency [10] | Potency [17] | Potency [18] | Potency [11] | Potency [12] | Potency [13] | Potency [16] | Potency [14] | Potency [15]

CCCCCCCCCCCC[N+](C)(C)CC(=O)[O-]
inactive: Potency [1] | Potency [2] | Potency [3] | outcome [4] | outcome [5] | Potency [6] | Potency [7] | Potency [8] | Potency [9] | Potency [10] | Potency [18] | Potency [19] | Potency [11] | Potency [13] | Potency [16] | Potency [14] | Potency [15]

COc1cc(S(=O)(=O)O)c(C)cc1N=Nc1c(O)ccc2cc(S(=O)(=O)O)ccc12
inactive: Potency [2] | Potency [3] | outcome [4] | outcome [5] | Potency [6] | Potency [7] | Potency [8] | Potency [9] | Potency [10] | Potency [20] | Potency [18] | Potency [19] | Potency [11]
active: Potency [1] 24.3 µM

CCn1cc(C(=O)O)c(=O)c2cnc(N3CCCC3)nc21
inactive: activity change, negative = cytotoxicity [1] -0.789% [at 8.39 µM] | activity, positive = activation [2] 0.384% [at 8.39 µM] | activity change [3] -1.43% [at 5.22 µM, active compounds read high] | activation [4] 2.91% [at 6.97 µM] | activation [5] 0.533% [at 5.23 µM] | activation [6] 10.8% [at 5.99 µM] | activation [7] -0.037% [at 5.99 µM] | activity change, negative = cytotoxicity [8] 17.3% [at 5.99 µM] | activity change, negative = cytotoxicity [9] -0.816% [at 5.99 µM] | activity change, negative = cytotoxicity [10] -0.227% [at 5.99 µM] | activation [11] -3.86% [at 8.39 µM] | activity change, negative = inhibition [12] -10.5% [at 8.39 µM] | activity change, negative = inhibition [13] -0.194% [at 8.39 µM] | activation [14] 1.32% [at 8.39 µM] | activity change, negative = inhibition [15] 2.86% [at 8.38 µM]

CCC1C(=O)OCC1Cc1cncn1C (configuration not stated)
inactive: Potency [1] | Potency [2] | Potency [3] | outcome [4] | outcome [5] | Potency [6] | Potency [7] | Potency [8] | Potency [9] | Potency [10] | Potency [11] | Potency [12] | Potency [13] | Potency [16] | Potency [14] | Potency [15]

CCCc1nc2c(C)cc(-c3nc4ccccc4n3C)cc2n1Cc1ccc(-c2ccccc2C(=O)O)cc1
inactive: Potency [1] | Potency [2] | Potency [3] | outcome [4] | outcome [5] | Potency [6] | Potency [7] | Potency [8] | Potency [9] | Potency [10] | Potency [17] | Potency [18] | Potency [19] | Potency [13] | Potency [14] | Potency [15]

CCCCc1ccc(N)cc1
inactive: Potency [1] | Potency [2] | Potency [3] | outcome [4] | outcome [5] | Potency [6] | Potency [7] | Potency [8] | Potency [9] | Potency [10] | Potency [20] | Potency [18] | Potency [19] | Potency [11] | Potency [12] | Potency [15]

NS(=O)(=O)c1cc(C(=O)NN2C[C@H]3[C@H]4CCC(C4)[C@H]3C2)ccc1Cl
inactive: Potency [1] | Potency [2] | Potency [3] | outcome [4] | outcome [5] | Potency [6] | Potency [7] | Potency [8] | Potency [9] | Potency [10] | Potency [17] | Potency [18] | Potency [19] | Potency [13] | Potency [16] | Potency [14] | Potency [15]

O=C1CCC(C2CCCCC2)CC1
inactive: Potency [1] | Potency [2] | Potency [3] | outcome [4] | outcome [5] | Potency [6] | Potency [7] | Potency [8] | Potency [9] | Potency [10] | Potency [20] | Potency [18] | Potency [19] | Potency [11] | Potency [13] | Potency [16] | Potency [15]
